The list is not random: actives were taken first. Their share in the collection is about 8.1%.
MCF10A rerep = DNA re-replication induction in MCF 10a cells; MCF 10A DNA re-replication, Hoechst nuclear intensity, 48 h; Potency, µM (doses to about 46.1 µM), actives largely listed as activators; 350,000 compounds, 2.9% hits; AID 624296; further: nearly all actives have a fitted effect of over 50% in size
KB-3-1 cytotox = kills parental KB-3-1 adenocarcinoma cells | KB-3-1 viability, CellTiter-Glo ATP luminescence, 72 h | Potency, µM (series often up to 46.1 µM), hits mostly cytotoxic | 400,000 compounds, 1.4% hits | AID 1347075; further: nearly all actives have a fitted effect of over 60% in size
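Viability of parental KB-3-1 cells, measured by CellTiter-Glo luminescence, followed a 72 h incubation at 37 °C with pinned compounds in phenol-red-free DMEM containing 10% FBS.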
SW480 rerep = induces DNA re-replication in SW480 colon adenocarcinoma cells | 340,000 compounds, 1.8% hits | SW480 DNA re-replication, Hoechst DNA content imaging, 48 h | AID 624297 | Potency, µM (titrated, usually from 46.1 µM), actives largely listed as activators; further: nearly all actives have a fitted effect of over 55% in size
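Compounds, transferred as 23 nL by pin tool, were incubated with cells for 48 hr; DNA content per nucleus was then quantified by Hoechst staining and fluorescence plate imaging.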
ELG1 DNA repair = ELG1-dependent DNA repair inhibition. HEK293T ELG1-luciferase reporter, luminescence, 16 h; DNA damage induced by 5-fluorouridine. 330,000 compounds, 2.3% hits. Potency, µM (top dose mostly 46.1 µM), usual class: inhibitors; further: nearly all actives have a fitted effect of over 55% in size
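Cells (2,000 per well) received 5-fluorouridine plus test compound or DMSO and were incubated 16 hr at 37 °C, 5% CO2. Luciferase activity was read by luminescence 30 min after ONE-Glo addition; signal suppression marked inhibition of damage-induced ELG1 function.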
KB-V1 MDR tox = kills drug-selected multidrug resistant KB-V1 cells; Potency, µM (highest dose often 46.1 µM), actives largely listed as cytotoxic; AID 1347076; KB-V1 MDR cells viability, CellTiter-Glo, 72 h; 400,000 compounds, 3.4% hits; further: nearly all actives have a fitted effect of over 60% in size
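KB-V1 MDR subline cells in DMEM (phenol-red free, 10% FBS) exposed to compounds in qHTS concentration series for 72 h at 37 degrees C. Viability read by CellTiter-Glo luminescence; concentration-effect curves fitted after normalization and correction.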
Large screens that a line does not name were inactive. The call rests on the fitted dose curve; in most records, active means well fitted curve in the direction sought with a large enough effect; inconclusive means small, poorly fitted or top-dose-only effect, or another doubt; inactive means no such curve, though single readings can be large; an effect the other way counts as inactive or inconclusive.

c1ccc(C[n+]2c(-c3ccccc3)csc2Nc2ccccc2)cc1	KB-3-1 cytotox 21µM, ELG1 DNA repair inconclusive, KB-V1 MDR tox 16µM
CC(C)CCCC(C)C1CC(=O)C2=C3CCC4CC(O)CCC4(C)C3CCC21C (centres undefined)	MCF10A rerep inconclusive (no result: KB-3-1 cytotox, ELG1 DNA repair, KB-V1 MDR tox)
COc1ccc(NC(=O)CN2CCC(NC(=O)c3ccc(OC)cc3)CC2)cc1	none
Cc1ccc(-c2cc3nn(-c4ccccc4)c(N)c3c(=O)o2)cc1	KB-3-1 cytotox 21µM, SW480 rerep inconclusive, KB-V1 MDR tox 16µM
Cc1ccc(S(=O)Cc2nc(-c3ccc(C(=O)NCc4cccc(C)c4)cc3)oc2C)cc1 (centres undefined)	none (no result: MCF10A rerep, SW480 rerep, ELG1 DNA repair)
Cc1ccc(C(O)c2ccc(-n3ccnc3)cc2)cc1 (centres undefined)	ELG1 DNA repair inconclusive
COc1ccc(C(=O)Nc2ccc(N3CCOCC3)cc2)cc1OC	KB-3-1 cytotox inconclusive, ELG1 DNA repair inconclusive, KB-V1 MDR tox 16.4µM
NC(=O)c1sc2nc(N3CCCCC3)c3c(c2c1N)CCCC3	ELG1 DNA repair inconclusive
CC(C)(C)c1ccc(NC(=O)CSc2nnc3scc(-c4ccccc4)n23)cc1	KB-V1 MDR tox inconclusive (no result: MCF10A rerep, SW480 rerep, ELG1 DNA repair)
Cc1cccc(CN2CCN(C3CN(Cc4cn(Cc5cccc(C(F)(F)F)c5)nn4)S(=O)(=O)C3)CC2)c1 (centres undefined)	KB-3-1 cytotox inconclusive (no result: MCF10A rerep, SW480 rerep, ELG1 DNA repair)
O=C(/C=C/Sc1ccccc1)c1ccccc1	MCF10A rerep 5.17µM, SW480 rerep 20.6µM
N#CC1=C(N)Oc2cc(O)c(C=Nc3ccccc3)cc2C1c1ccccc1 (centres undefined)	MCF10A rerep 4.1µM, ELG1 DNA repair inconclusive
COc1cc([N+](=O)[O-])cc2sc(NC(=O)c3c(F)cccc3F)nc12	MCF10A rerep 0.73µM, ELG1 DNA repair inconclusive
COCC(=O)O[C@]1(CCN(C)CCCc2nc3ccccc3[nH]2)CCc2cc(F)ccc2[C@@H]1C(C)C	KB-3-1 cytotox inconclusive, SW480 rerep inconclusive, ELG1 DNA repair inconclusive, KB-V1 MDR tox 14.6µM
O=C(Nc1ccc(Cl)cc1)c1cc2nc(-c3ccc4c(c3)OCO4)cc(C(F)(F)F)n2n1	none (no result: MCF10A rerep, SW480 rerep, ELG1 DNA repair)
CCOc1ccccc1N1CC(C(=O)N(CC)CC(=O)Nc2ccc3c(c2)OCCO3)CC1=O (centres undefined)	SW480 rerep 2.3µM
CCOc1ccc(NC(=O)CN2CCN(C3c4ccccc4-c4ccccc43)CC2)cc1	MCF10A rerep inconclusive, ELG1 DNA repair 13µM, KB-V1 MDR tox 18µM
COc1ccc(CCNS(=O)(=O)c2cn(C)c(=O)n(C)c2=O)cc1	ELG1 DNA repair inconclusive
COC(=O)c1ccccc1NC(=O)c1ccccc1N(C)S(C)(=O)=O	none
CN1C(=O)C(C)(C)c2cc(S(=O)(=O)NCC3CCC(C(=O)NCc4ccc(F)cc4)CC3)ccc21 (centres undefined)	none
O=C(Nc1ccc(N=Nc2ccccc2)c(NC(=O)C2CCCO2)c1)C1CCCO1 (centres undefined)	MCF10A rerep inconclusive, ELG1 DNA repair 9.2µM, KB-V1 MDR tox inconclusive
Cn1ncc(Cl)c1C(=O)N1CCCc2ccccc21	none
O=C(NC1CCCCC1)C(c1ccc2ncccc2c1)N(Cc1ccccc1)C(=O)c1ccc2c(c1)OCCO2 (centres undefined)	ELG1 DNA repair inconclusive
CCc1cc(C(=O)c2ccc(C)cc2)c(NC(=O)CCl)s1	MCF10A rerep inconclusive, KB-3-1 cytotox 23µM, SW480 rerep inconclusive, KB-V1 MDR tox inconclusive
O=C(O)c1ccc(N/N=C/c2ccc(-c3ccc(Br)cc3)o2)cc1	MCF10A rerep inconclusive, SW480 rerep 21µM, ELG1 DNA repair inconclusive
O=C(O)CSc1nnc(-c2cccc(S(=O)(=O)N3CCOCC3)c2)n1-c1ccc(F)cc1	none
CCCn1nnc(NC(=O)c2cc(Br)ccc2OC)n1	KB-3-1 cytotox inconclusive
CCn1c(=O)n(CC)c2cc(N3CCCC3)c(NC(=O)c3ccc(OC)c(Br)c3)cc21	MCF10A rerep inconclusive, ELG1 DNA repair 12µM
O=C(COc1ccccc1-c1ccccc1)NN=C1CCCC1	MCF10A rerep inconclusive, SW480 rerep inconclusive, ELG1 DNA repair inconclusive, KB-V1 MDR tox inconclusive
COc1cccc(CNC(=O)CCS(=O)(=O)c2ccc3c(c2)NC(=O)CS3)c1	none
O=C(OCc1ccccc1)N1C=CC2CC1c1c(Cl)cccc12 (centres undefined)	MCF10A rerep 23.1µM (no result: ELG1 DNA repair)
